Rows were chosen to be rich in hits. Some 3.3% of all compounds tested hit in one or more screens of this group.
BoNT F protease: BoNT/F light chain protease inhibitors, primary screen, biochemical, flow cytometry, MLPCN library. Multiplex microsphere protease cleavage assay. inhibition, % at 10 µM. 360,000 tested, 0.22% active. AID 588497, 2011; in the data active = inhibition above about 35%, passing the limit was not always enough; inconclusive = no clear call, values can overlap the other calls; also: plate controls were buffer without enzyme for full effect and enzyme alone for no effect
SSB-PriA inh: inhibitors of Klebsiella pneumoniae PriA binding to SSB C-terminal tail, primary screen, biochemical, AlphaScreen | 430,000 tested, 0.6% active | AID 1272365, 2023 | AlphaScreen SSBct-PriA binding, biotinylated peptide | inhibition, % at 33 µM | PriA–SSB C-terminal tail interaction (Klebsiella pneumoniae); in the data active = inhibition mostly above about 37%, no sharp cut-off; inactive = mostly below about 20%;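 also: plate controls were negative control peptide for no effect and reference peptide for full effect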
BoNT A protease: BoNT/A light chain protease inhibitors, primary screen, biochemical, flow cytometry, MLPCN library | Botulinum neurotoxin type A light chain protease (Clostridium botulinum A str. ATCC 3502) | multiplex microsphere protease substrate cleavage | inhibition, % at 10 µM | 360,000 tested, 0.17% active | AID 588499, 2011; also: plate controls were buffer without enzyme for full effect and enzyme alone for no effect
MazF activator: activators of E. coli MazEF toxin-antitoxin RNase, primary screen, biochemical, fluorescence, uHTS; Endoribonuclease toxin MazF (Escherichia coli (strain K12)), P0AE70; activation, % at 20 µM; FAM/BHQ RNA-DNA oligo cleavage fluorescence, 5 h; 350,000 tested, 0.32% active; in the data active = activation above about 50%
Anthrax LF prot: Bacillus anthracis LF protease inhibitors, primary screen, biochemical, multiplex microsphere, MLPCN library. multiplex microsphere protease cleavage assay. Lethal factor (Bacillus anthracis), P15917. 360,000 tested, 0.12% active. inhibition, % at 10 µM; also: plate controls were buffer without enzyme for full effect and enzyme alone for no effect
Target sequence (P15917 whole entry, looked up): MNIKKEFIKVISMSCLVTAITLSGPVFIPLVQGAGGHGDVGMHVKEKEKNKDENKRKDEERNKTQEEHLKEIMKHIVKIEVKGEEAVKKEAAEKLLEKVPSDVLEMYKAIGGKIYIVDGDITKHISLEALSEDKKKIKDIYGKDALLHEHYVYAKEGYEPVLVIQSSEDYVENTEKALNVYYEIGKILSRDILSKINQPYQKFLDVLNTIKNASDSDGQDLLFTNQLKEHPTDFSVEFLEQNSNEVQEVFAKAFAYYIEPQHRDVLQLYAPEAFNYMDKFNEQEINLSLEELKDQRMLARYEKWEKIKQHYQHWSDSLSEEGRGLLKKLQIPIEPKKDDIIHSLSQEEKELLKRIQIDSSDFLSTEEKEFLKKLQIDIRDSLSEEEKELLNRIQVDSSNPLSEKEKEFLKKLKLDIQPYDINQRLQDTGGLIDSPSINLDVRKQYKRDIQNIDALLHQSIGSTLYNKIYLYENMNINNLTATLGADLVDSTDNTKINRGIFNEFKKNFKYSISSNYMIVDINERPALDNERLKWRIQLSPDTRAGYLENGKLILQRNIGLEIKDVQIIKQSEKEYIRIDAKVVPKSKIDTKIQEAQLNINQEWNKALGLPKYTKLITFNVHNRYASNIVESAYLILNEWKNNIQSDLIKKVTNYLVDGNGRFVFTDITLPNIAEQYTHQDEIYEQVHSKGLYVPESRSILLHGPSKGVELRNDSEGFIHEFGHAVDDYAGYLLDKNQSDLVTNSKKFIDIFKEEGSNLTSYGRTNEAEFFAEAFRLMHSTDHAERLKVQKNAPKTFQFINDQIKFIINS
Autofluor counter: flagged as autofluorescent in microsphere protease counterscreen. fluorescence intensity (concentration not given with the values). compound autofluorescence counterscreen, microsphere flow cytometry; stronger effect = higher value. 360,000 tested, 3.1% active. AID 624483; in the data active = fluorescence intensity above about 16000; inconclusive = no clear call, values can overlap the other calls
Active calls of the source: *; ? = inconclusive; · = no result shown; ! = not confirmed by another sample. Rule as the data show it, unless noted: active = inhibition above about 30%; inconclusive = no clear call, values can overlap the other calls; inactive = below that.

SMILES | BoNT F protease | SSB-PriA inh | BoNT A protease | MazF activator | Anthrax LF prot | Autofluor counter
CNC(=O)CCCc1nc(-c2ccccc2Cl)no1 | -10.4 | -4.2 | -5.5 | -4.8 | -4.8 | 17469*
CCOc1ccccc1NC(=O)c1cc(Cl)ccc1NC(=O)c1ccco1 | 10.9 | 0.2 | 8.2 | -18.5 | -12.1 | 17027*
COc1ccc(OC)c2sc(NC(=O)c3nc4ccccc4s3)nc12 | · | -6.0 | · | · | · | ·
C=CCn1c(SCC(=O)Nc2ccc(S(N)(=O)=O)cc2)nc2sc(C)c(C)c2c1=O | · | -7.0 | · | · | · | ·
CCCOc1ccc(CSc2nnc(CCC)n2N)cc1 | 12.5 | -6.8 | -0.3 | -0.6 | -4.3 | 3575
O=C(COC(=O)C1CCC1)c1c[nH]c2ccccc12 | -3.8 | -9.1 | 1.3 | -2.3 | -0.3 | 6422
COc1cccc(-c2cc(C(=O)N3CCc4ccccc4C3)[nH]n2)c1 | -5.0 | -7.3 | 1.2 | 93.4* | -3.4 | 5328
CCCCNC(=O)c1c(C)cc(=O)oc1C | 0.3 | -4.4 | 1.6 | -3.1 | -1.0 | 22316*
Cn1nnnc1SCCNCc1ccccc1F | -5.5 | -0.7 | -2.0 | 4.7 | -1.1 | 22828*
COc1ccccc1NC(=O)c1ccc(-c2cc(C(F)(F)F)ccc2Cl)o1 | · | -11.0 | · | · | · | ·
O=C(NCc1ccccc1)c1cc(-c2cccs2)on1 | 6.9 | -6.3 | 5.1 | -6.5 | -8.8 | 18644*
CCCCNC(=O)c1ccc(CNc2c(N3CCC(C(=O)OCC)CC3)c(=O)c2=O)cc1 | -4.5 | -11.4 | -0.3 | 9.6 | -4.3 | 23374*!
Cn1c(=O)c2[nH]c(-c3cccnc3)nc2n(C)c1=O | 0.3 | -5.6 | 1.0 | 5.7 | -1.8 | 21912*
CCOc1ccc(S(=O)(=O)NCCc2ccc3c(c2)CCCN3C)cc1 | · | 31.0 | · | · | · | ·
CCCCC(=O)Nc1nn(CC(C)C)c2nc3ccccc3cc12 | -1.9 | -3.0 | ? | -12.2 | -6.3 | 21680*
Cc1ccc(C(=O)Nc2cccc(C(=O)N3CCN(C)CC3)c2)cc1 | 0.7 | -16.0 | -0.5 | 8.7 | 4.6 | 8113
COc1ccc(NC(=O)NCc2ccnc(N3CCCC3)n2)c(C)c1 | · | -10.0 | · | · | · | ·
CCCN1Cc2cccc(C(=O)Nc3cc(OC)cc(OC)c3)c2C1=O | 1.7 | -3.6 | 1.0 | -12.3 | -7.8 | 22619*
Cc1nn(-c2ccccc2)c(Cl)c1C=NNc1ccc(S(=O)(=O)Nc2ccccc2C(=O)O)cc1[N+](=O)[O-] | · | 45.2* | · | · | · | ·
O=C(CCCCCN1C(=O)c2ccccc2C1=O)Nc1ccc(S(=O)(=O)N2CCCCC2)cc1 | 1.7 | -5.1 | ? | -10.2 | -1.4 | 21502*
Cn1c(=O)c2c(nc(NCc3ccc4c(c3)OCO4)n2Cc2ccccc2)n(C)c1=O | -2.4 | 6.0 | 0.4 | 0.1 | -1.6 | 3740
CCOC(=O)Nc1ccc(OC(=O)Oc2ccc(NC(=O)OCC)cc2)cc1 | 1.6 | -7.5 | 0.3 | 8.7 | 5.6 | 3468
O=C(Nc1ncc(-c2ccccc2)s1)c1cc(-c2ccccc2)nc2ccccc12 | · | -13.0 | · | · | · | ·
O=S(=O)(NCC1CCN(c2ncccn2)CC1)C1CC1 | · | -2.0 | · | · | · | ·
CCOc1ccc(-n2c(C)cc(C=NNC(=O)C(N)=O)c2C)cc1 | · | 3.2 | · | · | · | ·
CC(C)(C)c1ccc(C(=O)N2CCC(C(=O)NCC3CCCO3)CC2)cc1 (centres undefined) | 1.8 | -2.4 | 0.6 | -1.3 | -2.6 | 22225*
Cc1ccc(-c2cc(C(=O)N3CCc4ccccc4C3)[nH]n2)cc1C | -2.8 | 0.5 | 0.6 | -2.8 | -1.0 | 4383
N#Cc1c(SCC(=O)OCc2ccccc2)nsc1SCC(=O)OCc1ccccc1 | -10.8 | -22.4 | -0.9 | 3.7 | -21.4 | 9678
COc1ccc(CN(C)C(=O)c2cccc(Oc3ccccc3)c2)c(OC)c1OC | -2.3 | 1.1 | 2.1 | 54.9* | 0.2 | 5002

Bioassay records as filed in PubChem BioAssay.
